Targets with a hit are over-represented here; the source holds about 8,800 in all. About 0.5% of all pairs of compound and target were hits. Unmarked numbers belong to inactive results.
Columns and labels:
Assay in all cases: log2 fold change, soluble protein after heating vs DMSO (PISA); higher = thermal stabilisation; K562 lysate, 10 uM; active = over 0.2 and 3.5 SD of the protein, either way, in both replicates (recomputed)
vemurafenib = compound: CCCS(=O)(=O)Nc1ccc(F)c(C(=O)c2c[nH]c3ncc(-c4ccc(Cl)cc4)cc23)c1F [vemurafenib]
Procedure, shortened: (§1)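 A 30 min treatment with 10 μM compound was applied to crude K562 extract at 1 mg/mL protein in PBS pH 7.4 with 1 mM MgCl2. Heating for 3 min spanned 48°C-58°C, after which aliquots were pooled, adjusted to 0.5% NP-40 at 4°C and spun at 21,000xg for 90 min. TMTpro 16plex LC-MS/MS of the supernatant, with channel sums equalised, gave values recorded as log-two fold change in thermal stability against solvent controls, from duplicates.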

[1] = compound: CCCS(=O)(=O)Nc1ccc(F)c(C(=O)c2c[nH]c3ncc(Cl)cc23)c1F
Procedure, shortened: as §1

barasertib = compound: CCN(CCCOc1ccc2c(Nc3cc(CC(=O)Nc4cccc(F)c4)[nH]n3)ncnc2c1)CCOP(=O)(O)O [barasertib]
Procedure, shortened: as §1

[2] = compound: CC[C@@H]1C(=O)N(C)c2cnc(Nc3ccc(C(=O)NC4CCN(C)CC4)cc3OC)nc2N1C1CCCC1
Procedure, shortened: as §1

volasertib = compound: CC[C@@H]1C(=O)N(C)c2cnc(Nc3ccc(C(=O)N[C@H]4CC[C@H](N5CCN(CC6CC6)CC5)CC4)cc3OC)nc2N1C(C)C [volasertib]
Procedure, shortened: as §1

[3] = compound: CCn1c(C(=O)N(C2CC2)C2CC2)cc2c3c(ncn3C)c(Nc3cc(C)n(C)n3)nc21
Procedure, shortened: as §1

[4] = compound: CCn1cc(-c2ccnc3[nH]c(-c4cccc(CN(C)C)c4)cc23)c(-c2ccc(NC(=O)N(C)C)cc2)n1
Procedure, shortened: as §1

[5] = compound: CN1CCC(CNc2ccc3ncc(-c4cccc(OC(F)(F)F)c4)n3n2)CC1
Procedure, shortened: as §1

saracatinib = compound: CN1CCN(CCOc2cc(OC3CCOCC3)c3c(Nc4c(Cl)ccc5c4OCO5)ncnc3c2)CC1 [saracatinib]
Procedure, shortened: as §1

sotrastaurin = compound: CN1CCN(c2nc(C3=C(c4c[nH]c5ccccc45)C(=O)NC3=O)c3ccccc3n2)CC1 [sotrastaurin]
Procedure, shortened: as §1

alvocidib = compound: CN1CC[C@H](c2c(O)cc(O)c3c(=O)cc(-c4ccccc4Cl)oc23)[C@H](O)C1 [alvocidib]
Procedure, shortened: as §1

Tubastatin A = compound: CN1CCc2c(c3ccccc3n2Cc2ccc(C(=O)NO)cc2)C1 [Tubastatin A]
Procedure, shortened: as §1

[6] = compound: CNC(=O)C1=CC=CC=C1NC2=NC(=NC=C2Cl)NC3=C(C=C(C=C3)N4CCOCC4)OC
Procedure, shortened: as §1

defactinib = compound: CNC(=O)c1ccc(Nc2ncc(C(F)(F)F)c(NCc3nccnc3N(C)S(C)(=O)=O)n2)cc1 [defactinib]
Procedure, shortened: as §1

[7] = compound: CNc1nc(-c2ccc3c(N)n[nH]c3c2)cc(N2C[C@@H](C(=O)NC3CCCCC3)CC[C@H]2C)n1
Procedure, shortened: as §1

encorafenib = compound: COC(=O)N[C@@H](C)CNc1nccc(-c2cn(C(C)C)nc2-c2cc(Cl)cc(NS(C)(=O)=O)c2F)n1 [encorafenib]
Procedure, shortened: as §1

[8] = compound: COC(=O)[C@H](CCSC)NC(=O)C1=C(C=C(C=C1)NC[C@H](CS)N)C2=CC=CC=C2
Procedure, shortened: as §1

alisertib = compound: COc1cc(Nc2ncc3c(n2)-c2ccc(Cl)cc2C(c2c(F)cccc2OC)=NC3)ccc1C(=O)O [alisertib]
Procedure, shortened: as §1

[9] = compound: COc1cc2nc(-c3cc(F)ccc3O)nc(N[C@@H]3CNC[C@H]3C(C)(C)O)c2cc1OC
Procedure, shortened: as §1

gefitinib = compound: COc1cc2ncnc(Nc3ccc(F)c(Cl)c3)c2cc1OCCCN1CCOCC1 [gefitinib]
Procedure, shortened: as §1

Sequence of UniProt Q92621 (Q92621 whole entry, looked up): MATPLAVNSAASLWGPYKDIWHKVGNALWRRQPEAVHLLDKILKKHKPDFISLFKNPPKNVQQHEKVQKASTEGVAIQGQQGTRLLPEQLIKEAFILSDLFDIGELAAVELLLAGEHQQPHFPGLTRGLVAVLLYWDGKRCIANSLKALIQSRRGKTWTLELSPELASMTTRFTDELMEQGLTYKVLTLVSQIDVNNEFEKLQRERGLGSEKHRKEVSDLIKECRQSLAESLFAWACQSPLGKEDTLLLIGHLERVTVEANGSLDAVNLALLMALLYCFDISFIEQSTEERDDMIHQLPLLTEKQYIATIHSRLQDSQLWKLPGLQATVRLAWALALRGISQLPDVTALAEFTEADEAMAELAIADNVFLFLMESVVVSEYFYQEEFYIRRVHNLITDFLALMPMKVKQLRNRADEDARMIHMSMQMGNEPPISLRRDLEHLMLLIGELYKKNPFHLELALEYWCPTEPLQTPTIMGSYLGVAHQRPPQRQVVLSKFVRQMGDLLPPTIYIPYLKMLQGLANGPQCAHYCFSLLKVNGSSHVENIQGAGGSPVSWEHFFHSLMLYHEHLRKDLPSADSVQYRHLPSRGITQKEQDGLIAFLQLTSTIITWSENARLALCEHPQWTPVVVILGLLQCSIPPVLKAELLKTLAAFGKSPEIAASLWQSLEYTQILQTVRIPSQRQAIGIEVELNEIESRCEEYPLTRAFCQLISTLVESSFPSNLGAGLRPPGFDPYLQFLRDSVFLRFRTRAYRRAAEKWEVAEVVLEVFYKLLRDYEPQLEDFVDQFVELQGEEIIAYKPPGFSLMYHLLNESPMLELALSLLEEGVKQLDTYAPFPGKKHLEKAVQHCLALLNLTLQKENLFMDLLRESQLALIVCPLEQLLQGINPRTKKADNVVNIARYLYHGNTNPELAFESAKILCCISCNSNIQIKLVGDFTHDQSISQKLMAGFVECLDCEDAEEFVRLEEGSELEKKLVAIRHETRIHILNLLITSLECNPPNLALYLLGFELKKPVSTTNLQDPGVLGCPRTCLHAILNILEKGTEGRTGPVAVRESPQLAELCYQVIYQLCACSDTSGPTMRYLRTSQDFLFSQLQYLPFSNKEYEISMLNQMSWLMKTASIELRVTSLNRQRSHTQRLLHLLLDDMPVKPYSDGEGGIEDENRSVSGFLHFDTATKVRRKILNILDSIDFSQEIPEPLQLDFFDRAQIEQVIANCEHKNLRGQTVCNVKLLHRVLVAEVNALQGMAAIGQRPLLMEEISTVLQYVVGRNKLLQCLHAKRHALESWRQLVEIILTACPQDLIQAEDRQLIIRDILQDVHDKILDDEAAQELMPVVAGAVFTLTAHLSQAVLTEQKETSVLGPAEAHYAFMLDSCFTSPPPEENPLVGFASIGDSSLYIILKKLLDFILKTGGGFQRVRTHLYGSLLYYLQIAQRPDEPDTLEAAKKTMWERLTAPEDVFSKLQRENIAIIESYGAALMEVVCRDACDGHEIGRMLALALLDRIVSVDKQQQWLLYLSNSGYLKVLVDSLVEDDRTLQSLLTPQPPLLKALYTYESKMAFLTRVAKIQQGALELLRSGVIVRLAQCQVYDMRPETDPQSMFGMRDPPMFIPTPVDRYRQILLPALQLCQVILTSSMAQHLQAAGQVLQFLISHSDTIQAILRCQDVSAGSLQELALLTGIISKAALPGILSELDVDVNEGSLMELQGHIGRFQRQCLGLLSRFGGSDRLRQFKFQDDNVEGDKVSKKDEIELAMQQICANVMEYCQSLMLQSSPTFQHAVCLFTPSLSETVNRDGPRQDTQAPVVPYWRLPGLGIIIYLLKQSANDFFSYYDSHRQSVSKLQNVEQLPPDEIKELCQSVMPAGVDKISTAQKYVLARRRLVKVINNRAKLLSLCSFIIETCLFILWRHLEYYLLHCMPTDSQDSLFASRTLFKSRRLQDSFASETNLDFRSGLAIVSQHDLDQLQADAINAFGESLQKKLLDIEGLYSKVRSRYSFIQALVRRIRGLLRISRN
Sequence of UniProt O00483 (O00483 whole entry, looked up): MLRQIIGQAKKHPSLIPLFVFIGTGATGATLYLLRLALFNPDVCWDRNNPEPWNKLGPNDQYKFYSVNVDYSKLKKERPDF
Sequence of UniProt Q6KC79 (Q6KC79 whole entry, looked up): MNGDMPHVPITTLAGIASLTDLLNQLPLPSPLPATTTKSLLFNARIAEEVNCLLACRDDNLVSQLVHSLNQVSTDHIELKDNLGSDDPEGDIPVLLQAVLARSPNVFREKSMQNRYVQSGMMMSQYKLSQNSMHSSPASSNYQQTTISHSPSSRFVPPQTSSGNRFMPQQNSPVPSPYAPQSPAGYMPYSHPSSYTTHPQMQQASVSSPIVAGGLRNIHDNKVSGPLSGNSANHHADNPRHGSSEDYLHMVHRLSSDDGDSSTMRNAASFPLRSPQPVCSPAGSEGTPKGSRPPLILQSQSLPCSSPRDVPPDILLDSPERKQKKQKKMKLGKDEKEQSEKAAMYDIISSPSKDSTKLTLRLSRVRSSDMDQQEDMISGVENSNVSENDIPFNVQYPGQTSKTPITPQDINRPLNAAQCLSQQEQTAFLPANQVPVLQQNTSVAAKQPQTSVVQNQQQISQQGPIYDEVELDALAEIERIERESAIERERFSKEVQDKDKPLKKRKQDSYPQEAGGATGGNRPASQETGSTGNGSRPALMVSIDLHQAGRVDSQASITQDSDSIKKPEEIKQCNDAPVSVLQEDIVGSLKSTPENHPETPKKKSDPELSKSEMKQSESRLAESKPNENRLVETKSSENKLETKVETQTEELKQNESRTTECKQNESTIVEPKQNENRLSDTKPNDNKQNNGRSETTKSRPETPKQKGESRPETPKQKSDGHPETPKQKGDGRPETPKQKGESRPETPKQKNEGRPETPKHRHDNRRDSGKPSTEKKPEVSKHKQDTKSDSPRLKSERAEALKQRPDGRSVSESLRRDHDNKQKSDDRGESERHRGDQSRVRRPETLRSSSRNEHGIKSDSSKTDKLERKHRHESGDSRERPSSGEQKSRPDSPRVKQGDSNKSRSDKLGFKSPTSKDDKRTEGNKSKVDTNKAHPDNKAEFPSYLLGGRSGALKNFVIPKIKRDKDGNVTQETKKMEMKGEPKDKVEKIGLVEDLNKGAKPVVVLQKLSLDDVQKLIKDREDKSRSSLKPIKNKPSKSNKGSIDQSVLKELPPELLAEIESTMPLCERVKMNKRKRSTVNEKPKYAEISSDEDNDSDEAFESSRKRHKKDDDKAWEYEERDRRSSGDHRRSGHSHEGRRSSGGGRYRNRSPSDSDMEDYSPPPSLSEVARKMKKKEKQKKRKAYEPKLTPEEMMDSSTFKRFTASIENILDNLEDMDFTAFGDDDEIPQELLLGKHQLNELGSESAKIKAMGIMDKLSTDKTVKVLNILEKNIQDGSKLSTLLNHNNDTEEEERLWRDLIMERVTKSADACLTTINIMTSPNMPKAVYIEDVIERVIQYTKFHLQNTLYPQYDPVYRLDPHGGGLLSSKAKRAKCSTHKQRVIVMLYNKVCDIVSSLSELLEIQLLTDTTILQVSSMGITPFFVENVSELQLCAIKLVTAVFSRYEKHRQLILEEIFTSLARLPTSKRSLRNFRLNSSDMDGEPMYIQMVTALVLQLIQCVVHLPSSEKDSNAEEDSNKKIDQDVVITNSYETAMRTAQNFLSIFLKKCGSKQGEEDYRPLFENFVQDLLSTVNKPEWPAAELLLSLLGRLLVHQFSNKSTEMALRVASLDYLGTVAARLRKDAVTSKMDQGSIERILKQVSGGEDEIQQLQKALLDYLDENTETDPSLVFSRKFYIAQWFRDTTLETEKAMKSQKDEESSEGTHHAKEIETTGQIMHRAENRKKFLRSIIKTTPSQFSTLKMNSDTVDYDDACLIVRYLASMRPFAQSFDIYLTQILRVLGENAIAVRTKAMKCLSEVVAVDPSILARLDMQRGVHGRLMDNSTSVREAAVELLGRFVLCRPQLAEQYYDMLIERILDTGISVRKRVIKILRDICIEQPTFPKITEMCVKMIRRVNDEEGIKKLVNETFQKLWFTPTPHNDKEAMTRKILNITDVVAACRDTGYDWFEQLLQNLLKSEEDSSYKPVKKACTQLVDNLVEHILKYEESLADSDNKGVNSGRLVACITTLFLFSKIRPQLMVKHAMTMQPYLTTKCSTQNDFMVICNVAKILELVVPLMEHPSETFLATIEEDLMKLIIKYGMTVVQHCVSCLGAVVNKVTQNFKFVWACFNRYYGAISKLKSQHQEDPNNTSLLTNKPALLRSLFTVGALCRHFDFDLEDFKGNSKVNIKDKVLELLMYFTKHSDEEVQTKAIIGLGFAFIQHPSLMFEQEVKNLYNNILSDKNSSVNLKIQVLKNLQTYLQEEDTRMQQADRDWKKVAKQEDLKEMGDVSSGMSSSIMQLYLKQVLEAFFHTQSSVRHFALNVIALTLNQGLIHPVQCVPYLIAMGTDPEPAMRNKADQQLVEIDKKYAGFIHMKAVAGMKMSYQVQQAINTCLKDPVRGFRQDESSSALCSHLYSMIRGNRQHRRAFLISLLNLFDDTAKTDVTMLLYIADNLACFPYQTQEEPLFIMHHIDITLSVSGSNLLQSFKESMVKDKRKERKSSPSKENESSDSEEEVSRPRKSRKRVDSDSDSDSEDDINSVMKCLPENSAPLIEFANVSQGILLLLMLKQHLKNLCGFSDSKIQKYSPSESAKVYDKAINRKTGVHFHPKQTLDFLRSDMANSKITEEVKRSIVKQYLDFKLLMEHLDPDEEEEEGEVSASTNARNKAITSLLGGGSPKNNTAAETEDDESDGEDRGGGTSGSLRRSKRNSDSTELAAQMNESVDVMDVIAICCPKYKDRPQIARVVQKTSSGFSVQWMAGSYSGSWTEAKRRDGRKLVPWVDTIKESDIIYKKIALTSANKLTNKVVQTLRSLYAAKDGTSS

Target	log2 fold change (vemurafenib)	log2 fold change [1]	log2 fold change (barasertib)	log2 fold change [2]	log2 fold change (volasertib)	log2 fold change [3]	log2 fold change [4]	log2 fold change [5]	log2 fold change (saracatinib)	log2 fold change (sotrastaurin)	log2 fold change (alvocidib)	log2 fold change (Tubastatin A)	log2 fold change [6]	log2 fold change (defactinib)	log2 fold change [7]	log2 fold change (encorafenib)	log2 fold change [8]	log2 fold change (alisertib)	log2 fold change [9]	log2 fold change (gefitinib)
PAK4 (UniProt O96013)	-0.016	-0.06	-0.005	-0.131	-0.134	0.259	0.02	0.3	-0.018	0.063	-0.019	-0.038	0.27	0.441	-0.021	-0.173	-0.057	0.002	0.241	-0.027
NFIC (UniProt P08651)	-0.071	0.014	-0.106	0.101	-0.001	-0.01	-0.453 (active)	0.055	0.049	-0.01	-0.103	-0.104	0.078	-0.153	-0.048	0.121	-0.025	0	-0.025	0.117
NIPBL (UniProt Q6KC79)	-0.015	0.091	0.017	-0.081	-0.048	0.04	-0.004	-0.042	-0.001	0.004	-0.008	-0.183	-0.04	0.006	0	0.008	0.09	-0.066	0.035	0.027
OSBPL6 isoform 5 (UniProt Q9BZF3)	-0.026	-0.021	-0.015	-0.052	-0.072	0.015	-0.004	0.084	-0.009	-0.035	-0.056	-0.05	-0.043	-0.063	-0.047	-0.005	0.015	-0.068	-0.004	0.164
NDUFA4 (UniProt O00483)	-0.009	0.245	0.058	0.011	0.122	0.085	0.067	-0.134	0.018	-0.063	0.022	0.055	0.054	0.143	0.004	0.028	0.009	0.055	-0.079	-0.133
NONO (UniProt Q15233)	-0.005	0.018	-0.006	-0.032	-0.049	0	0.076	-0.043	0.004	-0.015	0.049	-0.126	0.04	-0.01	0.014	0.011	0.102	0.026	-0.004	0.007
NDUFS1 isoform 2 (UniProt P28331)	0.041	0.018	0.011	-0.032	-0.001	0.016	-0.006	-0.027	-0.004	0.054	0.008	-0.018	-0.024	0.028	0.014	-0.011	0.05	0.03	-0.025	-0.001
NUP205 (UniProt Q92621)	0.007	0.017	0.038	-0.047	-0.074	0.027	-0.075	-0.064	0.043	0.022	-0.02	-0.078	0.012	0.015	-0.003	0.016	-0.081	0.008	0	-0.018

From the supplement of paper PMC10849652
